SW480 rereplic = induces DNA re-replication in SW480 colon adenocarcinoma cells; SW480 DNA re-replication, Hoechst DNA content imaging, 48 h; Potency, µM (top dose mostly 46.1 µM), most hits filed as activators; 340,000 tested, 1.8% active; further: nearly all actives have a fitted effect of over 55% in size
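Per well, 250 cells were exposed to pinned compound for 48 hr. Nuclear DNA was visualised with Hoechst (40 min, 37 C) and total object intensity recorded by fluorescence scanning.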
Gal4-VP16 FLuc = Gal4-VP16 reporter inhibition counter-screen. Drosophila S2 Gal4-VP16 UAS-luciferase, luminescence, 20 h. 310,000 tested, 3.5% active. Potency, µM (doses to about 53.6 µM), actives largely listed as inhibitors. AID 2546;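 further: Gal4-VP16 expression switched on by copper sulfate through the metallothionein promoter; nearly all actives have a fitted effect of over 50% in size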
MCF10A rerep = DNA re-replication induction in MCF 10a cells. Potency, µM (top dose mostly 46.1 µM), most hits filed as activators. MCF 10A DNA re-replication, Hoechst nuclear intensity, 48 h. 350,000 tested, 2.9% active; further: nearly all actives have a fitted effect of over 50% in size
RORg inh = ROR gamma (mouse) transcription inhibition. 310,000 tested, 5.4% active. Potency, µM (doses to about 53.6 µM), usual class: inhibitors. Drosophila S2 Gal4-RORgamma UAS-luciferase reporter, 20 h. AID 2551. P51450; further: nearly all actives have a fitted effect of over 60% in size
Target sequence (P51450 whole entry, looked up, the tested form may be a part): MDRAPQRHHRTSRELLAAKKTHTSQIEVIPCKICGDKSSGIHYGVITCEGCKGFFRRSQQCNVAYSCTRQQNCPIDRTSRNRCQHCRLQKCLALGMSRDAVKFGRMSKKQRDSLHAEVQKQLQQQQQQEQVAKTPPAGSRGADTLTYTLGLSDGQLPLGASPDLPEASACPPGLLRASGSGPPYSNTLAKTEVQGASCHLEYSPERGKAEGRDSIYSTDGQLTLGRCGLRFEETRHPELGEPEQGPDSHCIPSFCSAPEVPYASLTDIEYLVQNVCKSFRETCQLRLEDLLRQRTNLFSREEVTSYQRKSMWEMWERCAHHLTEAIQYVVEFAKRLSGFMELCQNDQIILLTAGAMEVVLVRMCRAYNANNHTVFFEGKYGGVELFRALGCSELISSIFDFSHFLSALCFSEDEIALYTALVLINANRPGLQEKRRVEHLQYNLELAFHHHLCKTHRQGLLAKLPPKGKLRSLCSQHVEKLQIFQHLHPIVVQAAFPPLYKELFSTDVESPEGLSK
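Luminescence from a UAS-regulated Photinus luciferase reporter in stably transfected Drosophila Schneider cells is measured; decreased signal marks ROR gamma inhibition. Fusion expression is induced by 700 uM copper sulfate for 20 hr.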
ELG1 repair inh = inhibitors of ELG1-dependent DNA repair in HEK293T cells; HEK293T ELG1-luciferase reporter, luminescence, 16 h; DNA damage induced by 5-fluorouridine; Potency, µM (titrated, usually from 46.1 µM), usual class: inhibitors; 330,000 tested, 2.3% active; AID 504467; further: nearly all actives have a fitted effect of over 55% in size
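Step one: seed 2,000 cells per well. Step two: pin-transfer compound or DMSO alongside 5-fluorouridine. Step three: incubate 16 hr, 37 °C, 5% CO2. Step four: add ONE-Glo, wait 30 min, read luminescence.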
Each line names hits and unclear results; the compound was inactive in the other large screens. An excerpt weighted towards active compounds, which were near 10% of everything screened. The call rests on the fitted dose curve; in most records, active means well fitted curve in the direction sought with a large enough effect; inconclusive means small, poorly fitted or top-dose-only effect, or another doubt; inactive means no such curve, though single readings can be large; an effect the other way counts as inactive or inconclusive.

CC(C)n1nnnc1SCC(=O)Nc1cccc(F)c1	ELG1 repair inh inconclusive
CCCCCCCC/C=C\CCCCCCCC(=O)NCc1ccc(O)c(OC)c1	MCF10A rerep 24µM (no result: ELG1 repair inh)
COc1ccc(N(CC(=O)NCCSCc2ccc(C)cc2)S(=O)(=O)c2ccccc2)cc1	MCF10A rerep inconclusive, ELG1 repair inh inconclusive
S=c1[nH]nc(-c2ccccc2Cl)n1Cc1ccccc1	Gal4-VP16 FLuc inconclusive, RORg inh 2.82µM
CCc1nnc(NC(=O)c2nn(-c3ccccc3)nc2C)s1	RORg inh inconclusive
COC(=O)/C(=N\Nc1ccc(Cl)cc1)Sc1nnc(-c2ccc(OC)cc2)n1C	Gal4-VP16 FLuc inconclusive, RORg inh 5.62µM
COC(=O)c1sc(C(F)(F)F)c(-c2ccccc2)c1S(=O)(=O)N1CCCC1	none
CC1CCN(C(=O)COc2ccc(S(=O)(=O)N3CCOCC3)cc2)CC1	none (no result: Gal4-VP16 FLuc, RORg inh)
Cc1nc2ccccn2c1C(=O)NC1CCCCC1	none
CC(CN1C(C)CCCC1C)OC(=O)c1ccc(F)cc1 (stereo unspecified)	none
O=C(NCCc1csc(-c2ccccc2)n1)c1c(F)cccc1Cl	RORg inh inconclusive, ELG1 repair inh 18µM
CCCCNC(=S)NNC(=O)c1ccc(Br)o1	MCF10A rerep inconclusive, RORg inh 0.79µM
COc1cc(/C=C(\C#N)c2nc(-c3cc4ccccc4oc3=O)cs2)ccc1O	MCF10A rerep 0.92µM, ELG1 repair inh inconclusive
C=CCOCCN(C)C1=NS(=O)(=O)c2cc([N+](=O)[O-])ccc21	SW480 rereplic 9.2µM, MCF10A rerep inconclusive, ELG1 repair inh inconclusive
CC1CCC(=O)N(CCC#N)CC1 (stereo unspecified)	ELG1 repair inh inconclusive
CCCCCCOc1ccc(C(=N)N(CCCC)CCCC)c2ccccc12	SW480 rereplic inconclusive, Gal4-VP16 FLuc 22µM, MCF10A rerep inconclusive, RORg inh inconclusive (no result: ELG1 repair inh)
COc1ccc(C2=C/C(=C\c3cccc(OC(C)=O)c3)C(=O)O2)cc1	Gal4-VP16 FLuc inconclusive, RORg inh 7.1µM
COc1ccc(OC)c(-c2nnc3n2N=C(c2c(OC)cccc2OC)CS3)c1	none (no result: SW480 rereplic, MCF10A rerep, ELG1 repair inh)
COc1ccccc1NC(=O)Cn1c([N+](=O)[O-])cnc1C	none
CCN1CCN(c2c(Cl)cccc2NC(=O)c2cc3ccccc3o2)CC1	MCF10A rerep inconclusive (no result: Gal4-VP16 FLuc, RORg inh, ELG1 repair inh)
Nc1ncc(Br)cc1S(=O)(=O)NCCC(=O)N1CCN(c2ccccc2)CC1	none
CC(=O)c1c(C)[nH]c(C(=O)Nc2nc(-c3ccc(-c4ccccc4)cc3)cs2)c1C	Gal4-VP16 FLuc inconclusive, MCF10A rerep 3.3µM, ELG1 repair inh 21µM
Cc1ccc(OCc2ccc(C(=O)NN)o2)c([N+](=O)[O-])c1	SW480 rereplic inconclusive
CC(=O)c1ccc(NC(=O)c2ccc3nc(-c4ccco4)c(-c4ccco4)nc3c2)cc1	SW480 rereplic inconclusive, MCF10A rerep inconclusive, ELG1 repair inh inconclusive
CCOC(=O)N1CCN(C(=O)/C=C/c2ccc(C(C)(C)C)cc2)CC1	RORg inh inconclusive, ELG1 repair inh inconclusive
CC(=O)c1sc(N/N=C\c2c(O)ccc3ccccc23)nc1C	SW480 rereplic 3.3µM, MCF10A rerep inconclusive (no result: Gal4-VP16 FLuc, RORg inh, ELG1 repair inh)
Cc1ccc(NC(=O)CN2C(=S)NC(C)(C)CC2C)cc1Cl (stereo unspecified)	Gal4-VP16 FLuc inconclusive, RORg inh 14µM
COc1ccc(-c2nnc(NC(=O)CS(=O)(=O)c3ccc(F)cc3)o2)cc1	none (no result: Gal4-VP16 FLuc, RORg inh)
CCN(CC)c1ccc2c(c1)OC(N)=C(C#N)C2c1cccnc1 (stereo unspecified)	SW480 rereplic 0.184µM, MCF10A rerep inconclusive
CCN(C(=O)COC(=O)/C(=C/c1ccccc1)NC(C)=O)c1c(N)n(Cc2ccccc2)c(=O)[nH]c1=O	none (no result: Gal4-VP16 FLuc, RORg inh, ELG1 repair inh)
Cn1cc(/C=C(\C#N)C(=O)Nc2ccccc2O)c2ccccc21	ELG1 repair inh 8.2µM
Cc1ccc(N=Cc2nc(-c3ccc(C)cc3)oc2O)cc1	SW480 rereplic inconclusive, MCF10A rerep 6.5µM
CCc1nc2c(sc3nc(N4CCOCC4)c4c(c32)CC(C)(C)OC4)c(=O)o1	RORg inh inconclusive (no result: SW480 rereplic, MCF10A rerep)
CC1(C)SC(=S)N(/N=C/c2cccnc2)C1N(O)C(=O)Nc1ccccc1 (stereo unspecified)	none
COc1ccc(COc2cc(-c3cccc(OC)c3)nc3ccc(NC(=O)c4ccccc4)cc23)cc1	SW480 rereplic 16µM, MCF10A rerep 4.6µM, ELG1 repair inh 6.5µM
Cc1ccc(C(=O)Nc2ccc(S(=O)(=O)N3CCOCC3)cc2)cc1	none
CCCCCCc1cc2cc(S(=O)(=O)c3ccc(Cl)cc3)c(=O)oc2cc1O	SW480 rereplic 21µM, Gal4-VP16 FLuc 20µM, MCF10A rerep inconclusive, RORg inh inconclusive
Cc1cc(C)cc(S(=O)(=O)Cc2noc(C(=O)NCc3ccccc3)c2C(=O)NCc2ccccc2)c1	none (no result: Gal4-VP16 FLuc, RORg inh)
CCOC(=O)c1cc(C#N)c(N2CCN(C(=O)c3ccccc3)CC2)nc1C(F)(F)F	SW480 rereplic 15µM, ELG1 repair inh inconclusive
NS(=O)(=O)c1ccc(CCNC(=O)c2ccc(-c3ccccc3)cc2)cc1	none
O=C(Nc1nccs1)c1cccc(N2C(=O)c3cccc4c([N+](=O)[O-])ccc(c34)C2=O)c1	SW480 rereplic 7.31µM, Gal4-VP16 FLuc 7.08µM, MCF10A rerep 3.66µM, RORg inh 7.08µM
COc1ccc(C(=O)/C=C/c2ccccc2F)c(OC(=O)c2ccc([N+](=O)[O-])cc2)c1	SW480 rereplic inconclusive, MCF10A rerep 14.6µM, RORg inh inconclusive, ELG1 repair inh inconclusive
O=C1OC(CCl)CN1Cc1ccc([N+](=O)[O-])cc1 (stereo unspecified)	none (no result: Gal4-VP16 FLuc, RORg inh, ELG1 repair inh)
CCCCn1c(=O)[nH]c(=O)c2c1nc(Cn1ncc(Cl)c(Cl)c1=O)n2CCC	SW480 rereplic inconclusive, Gal4-VP16 FLuc 7.9µM, MCF10A rerep inconclusive, RORg inh 16µM, ELG1 repair inh 23µM
CCCCn1c(=N)n(CC(=O)C(C)(C)C)c2ccccc21	Gal4-VP16 FLuc inconclusive, MCF10A rerep inconclusive, RORg inh 5µM
COc1ccc(NC(=S)Nc2ccccn2)c(OC)c1	RORg inh 1.3µM, ELG1 repair inh inconclusive
CC(=O)c1sc(N/N=C\c2ccc(N(C)C)cc2)nc1C	SW480 rereplic inconclusive, MCF10A rerep 16µM, ELG1 repair inh inconclusive
CCOC(CNC(=O)Cn1nc(C)c2ccccc21)OCC	MCF10A rerep 0.73µM
CC1=NN(C(N)=S)C(=O)C1N=Nc1ccc(Br)cc1 (stereo unspecified)	Gal4-VP16 FLuc 1.3µM, RORg inh 0.45µM, ELG1 repair inh inconclusive
CCn1cc(-c2cc(C(=O)O)c3ccccc3n2)c(C)n1	RORg inh inconclusive
N#CC1=C(S)N(c2ccccc2)C2(CCCCC2)NC1=O	SW480 rereplic inconclusive, Gal4-VP16 FLuc inconclusive, MCF10A rerep inconclusive, RORg inh 13µM, ELG1 repair inh inconclusive
Cc1cc2nc(/C(C#N)=C/c3ccncc3)[nH]c2cc1C	SW480 rereplic 13µM, MCF10A rerep 23µM
CCC(=O)NC(=S)Nc1ccc2oc(-c3ccc(OC)cc3)nc2c1	ELG1 repair inh inconclusive

Compound activity deposited in PubChem by National Center for Advancing Translational Sciences (NCATS).
